Shown is part of a subset that was picked to be rich in hits.
BL2 CD40 inh: CD40 pathway inhibition in BL2 cells; BL2 NF-kB luciferase reporter, CD40L-induced, 4 h; inhibition, % at 10 µM; hit rate 0.94% among 83,000; AID 1053188;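 active = mean inhibition of at least 50% with a set share of replicates also reaching that level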;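 also: 0% = neutral control wells and 100% = IKK inhibitor VII at 50 µM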
An asterisk follows results filed as active; [ ] = dose if it differs, or a comment.

For COCCNC(=O)c1ccc(Cl)c(Cl)c1 the results were BL2 CD40 inh 7.
For CC=Cc1ccc2n(c1=O)C[C@H]1[C@H](CO)[C@@H](C(=O)NCC3CC3)[C@@H]2N1Cc1cccnc1 (mixture of isomers) the results were BL2 CD40 inh -6[25 µM].
CC1(C)CC(=O)C/C(=N/Nc2nc3ccccc3s2)C1 was read as BL2 CD40 inh 50*.
Screening C[C@H]1CN([C@@H](C)CO)C(=O)CCCn2cc(nn2)CO[C@H]1CN(C)C(=O)Nc1ccc(N2CCCCC2)cc1 returned BL2 CD40 inh -21[25 µM].
C[C@@H]1CCCCO[C@H](CN(C)Cc2ccc(C(F)(F)F)cc2)[C@H](C)CN([C@@H](C)CO)C(=O)c2cc(NS(=O)(=O)c3ccc(Cl)cc3)ccc2O1 was read as BL2 CD40 inh 31.
`COc1ccc(OC)c(S(=O)(=O)Nc2cc3c4c(c2)C(C)C(=O)N4CCC3)c1` (stereo unspecified) gave BL2 CD40 inh 14.
Screening N#C[C@H]1[C@H](c2ccc(-c3cccc(F)c3)cc2)[C@@H](CO)N1c1nc(-c2ccccc2)cs1 returned BL2 CD40 inh 5[25 µM].
`CC(C)C(NC(=O)CN1C(=O)c2ccccc2S1(=O)=O)C(C)C` gave BL2 CD40 inh -1.
For CCc1csc(N2[C@H](C#N)[C@H](c3ccc(C#Cc4ccc(F)cc4)cc3)[C@H]2CO)n1 the results were BL2 CD40 inh 77*[25 µM].
`N#C[C@H]1[C@H](c2ccc(C#Cc3ccccc3F)cc2)[C@H](CO)N1C(=O)C1CCC1` gave BL2 CD40 inh -3.
For O=C1CC(c2ccco2)Sc2nc3ccccc3n21 (stereo unspecified) the results were BL2 CD40 inh -124.
`Cc1noc(C)c1S(=O)(=O)N(C)C[C@@H]1OCCCC[C@H](C)Oc2ccc(N(C)C)cc2C(=O)N([C@@H](C)CO)C[C@H]1C` gave BL2 CD40 inh -17[25 µM].
CCCCCN1C=CC(=C2C(=O)c3ccccc3C2=O)C=C1 was read as BL2 CD40 inh 81*.
Screening N#C[C@H]1[C@H](c2ccc(C3=CCCCC3)cc2)[C@H](CO)N1C(=O)NC1CCCCC1 returned BL2 CD40 inh 27.
O=C(NCc1ccc2c(c1)OCO2)[C@@H]1[C@@H](CO)[C@@H]2Cn3c(cccc3=O)[C@H]1N2Cc1cncnc1 was read as BL2 CD40 inh -9[25 µM].
`O=C(Nc1ccc2c(c1)OCCO2)c1ccccn1` gave BL2 CD40 inh 78*.
For COc1cccc(C#Cc2ccc([C@H]3[C@@H](C#N)N(C(=O)c4ccccn4)[C@@H]3CO)cc2)c1 the results were BL2 CD40 inh 53*[25 µM].
N#C[C@H]1[C@H](c2ccccc2-c2cccc(F)c2)[C@@H](CO)N1C(=O)NC1CCCCC1 was read as BL2 CD40 inh 15[25 µM].
Cc1cc(C)cc(N2C(=O)CC(Sc3nnnn3-c3ccccc3)C2=O)c1 (stereo unspecified) was read as BL2 CD40 inh 99*.
`CCCc1c(C(=O)OCC)[nH]c2c1C(=O)CCC2` gave BL2 CD40 inh 5.
`O=C(O)CC1(CC(=O)Nc2ccc3sccc3c2)CCCCC1` gave BL2 CD40 inh -3.
`C/C=C/c1ccc([C@@H]2[C@@H](CO)N(C(=O)CC)[C@H]2CN(C)S(C)(=O)=O)cc1` gave BL2 CD40 inh -6[25 µM].
For COc1cc(CC(=O)N2CCN(C(=O)C3CCCO3)CC2)cc(OC)c1OC (stereo unspecified) the results were BL2 CD40 inh 13.
`CC(=O)c1cccc(N(CC(=O)O)S(C)(=O)=O)c1` gave BL2 CD40 inh 21.
For N#C[C@H]1[C@@H](c2ccc(C#CC3CC3)cc2)[C@@H](CO)N1C(=O)Nc1ccc(F)cc1 the results were BL2 CD40 inh 2.
O=C(Nc1ccc(F)cc1)N1CCCCN2[C@H](C1)[C@@H](c1ccc(C#CC3CC3)cc1)[C@@H]2CO was read as BL2 CD40 inh 21[25 µM].
For O=C(Nc1ccccc1)N1CC(=O)N2[C@@H](CO)[C@@H](c3ccc(C#CC4CCCCC4)cc3)[C@@H]2C1 the results were BL2 CD40 inh 26[25 µM].
For O=C(Nc1ccc(F)cc1)N1[C@@H]2CNc3ccccc3[C@@H]2[C@@H]1CO the results were BL2 CD40 inh 14[25 µM].
For C=CCN1CC(C(=O)N(CCCN(C)C)C(=O)NCC)CC2c3cccc4[nH]cc(c34)CC21 (stereo unspecified) the results were BL2 CD40 inh -7[25 µM].
COCC(=O)N1[C@H](C#N)[C@H](c2ccc(C#Cc3ccccc3F)cc2)[C@H]1CO was read as BL2 CD40 inh 73*[25 µM].
For C/C=C/c1ccc(C2[C@H]3CNC[C@@H]2N3C(=O)Nc2ccccc2Cl)cc1 (stereo partly specified) the results were BL2 CD40 inh -3[25 µM].
`COCC(=O)N1C[C@H]2[C@@H](c3ccccc31)[C@@H](CO)N2C(=O)C1CC1` gave BL2 CD40 inh 4.
For Cc1ccccc1OCCC(=O)Nc1ccc(S(=O)(=O)N2CCCC2)cc1 the results were BL2 CD40 inh 10.
`C[C@@H]1CN([C@H](C)CO)C(=O)Cc2cc(NS(C)(=O)=O)ccc2O[C@@H]1CN(C)Cc1ccc(C(=O)O)cc1` gave BL2 CD40 inh -1.
Screening C[C@@H]1CN([C@@H](C)CO)C(=O)c2c(c3ccccc3n2C)-c2ccccc2CO[C@@H]1CN(C)Cc1ccccc1C(F)(F)F returned BL2 CD40 inh 62*[25 µM].
Screening CC(=O)c1ccc(S(=O)(=O)N2CCCCC2C(=O)O)cc1 (stereo unspecified) returned BL2 CD40 inh 5.
For CN1[C@H](C(=O)NCCc2ccccc2)[C@@H](CO)[C@@H]2Cn3c(cccc3=O)[C@@H]21 the results were BL2 CD40 inh -3[25 µM].
`Cc1cccc(-n2nnnc2SCC(=O)NC2CCCC2)c1` gave BL2 CD40 inh 5.
Screening Cc1ccc(C)c(C(=O)c2c(C)nc3sccn23)c1 returned BL2 CD40 inh 9.
Screening COc1ccccc1NC(=O)N1C[C@H]2[C@@H](c3ccccc31)[C@@H](CO)N2Cc1ccc2c(c1)OCO2 returned BL2 CD40 inh 10[25 µM].
CCCNC(=O)N1C[C@@H]2[C@H](c3ccccc31)[C@H](CO)N2C(=O)C1CCOCC1 was read as BL2 CD40 inh -8[25 µM].
For COc1ccc2c3c(n(C)c2c1)[C@@H](CO)N(CC1CC1)CC31CCN(S(=O)(=O)c2cccs2)CC1 the results were BL2 CD40 inh 5[25 µM].
`COc1ccc2c3c(n(C)c2c1)[C@H](CO)N(C(C)=O)CC31CCN(C(=O)Nc2ccccc2F)CC1` gave BL2 CD40 inh 12[25 µM].
`Cc1cc(NC(c2cccnc2)c2ccc3cccnc3c2O)no1` (stereo unspecified) gave BL2 CD40 inh -52.
C[C@H]1CN([C@@H](C)CO)C(=O)CCCn2cc(nn2)CO[C@H]1CN(C)C(=O)Nc1ccc(C(F)(F)F)cc1 was read as BL2 CD40 inh -1.
`Cc1cc(Nc2cccc([N+](=O)[O-])c2)n2c(nc3ccccc32)c1C#N` gave BL2 CD40 inh 78*.
Cc1ccc(-c2nc3ccccc3s2)cc1S(=O)(=O)N1CCOCC1 was read as BL2 CD40 inh -4.
For N#C[C@@H]1[C@@H](c2ccccc2)[C@@H](CO)N1C(=O)c1cccnc1 the results were BL2 CD40 inh 5.
For O=C1CN(S(=O)(=O)c2cccc(F)c2)C[C@@H]2[C@H](c3ccc(C4=CCCC4)cc3)[C@H](CO)N12 the results were BL2 CD40 inh 10[25 µM].
For CC1CCCC(C)N1C(=O)COC(=O)c1ccc2ccccc2n1 (stereo unspecified) the results were BL2 CD40 inh -70.
COc1ccc(S(=O)(=O)N(C)C[C@H]2Oc3ccc(NC(=O)Nc4ccc(C(F)(F)F)cc4)cc3C(=O)N([C@H](C)CO)C[C@H]2C)cc1 was read as BL2 CD40 inh 66*[25 µM].
